Source: PubChem BioAssay AID1159580 (chemical genetic matrix, 2015)
Among all 5,500 compounds or so, about 2,000 (36%) were called active. Another 18% or so got no clear call; they are omitted. No stated cut-off is given here; in the data, active means normalized growth mostly below about 0.91 (no sharp cut-off); inconclusive means no clear call, values can overlap the other calls; inactive means mostly above about 0.92. Some of the results follow.

Assay: chemical genetic growth profiling, strain panel (AID 1159580);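 further: tested at 20 µM; growth read once vehicle control cultures reached saturation at 30 °C; 1 = growth at the plate median or of vehicle wells; lower values mean less growth of the strain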
Details: growth OD
[1] = S. cerevisiae deletion strains, locus YDL101C, strain DUN1, active compounds read low
[2] = S. cerevisiae deletion strains, locus YHR030C, strain SLT2, active compounds read low

Measured: normalized growth

CCSc1nnc(N)s1
inactive: S. cerevisiae deletion strains, locus YAL013W, strain DEP1, active compounds read low 1.02 | S. cerevisiae deletion strains, locus YBR229C, strain ROT2, active compounds read low 1.01 | [1] 1.01 | S. cerevisiae deletion strains, locus YDL134C, strain PPH21, active compounds read low 1.01 | S. cerevisiae deletion strains, locus YDR150W, strain NUM1, active compounds read low 1 | S. cerevisiae deletion strains, locus YEL061C, strain CIN8, active compounds read low 0.996 | S. cerevisiae deletion strains, locus YGR078C, strain PAC10, active compounds read low 1.01 | [2] 1.05 | S. cerevisiae deletion strains, locus YHR087W, strain rtc3, active compounds read low 1.01 | S. cerevisiae deletion strains, locus YJL187C, strain SWE1, active compounds read low 1.01 | S. cerevisiae deletion strains, locus YJR043C, strain POL32, active compounds read low 1 | S. cerevisiae deletion strains, locus YJR075W, strain HOC1, active compounds read low 0.994 | S. cerevisiae deletion strains, locus YLR039C, strain RIC1, active compounds read low 1.01 | S. cerevisiae deletion strains, locus YLR058C, strain SHM2 (second series), active compounds read low 1.01 | S. cerevisiae deletion strains, locus YLR085C, strain ARP6, active compounds read low 0.999 | S. cerevisiae deletion strains, locus YLR262C, strain YPT6, active compounds read low 1.05 | S. cerevisiae deletion strains, locus YML094W, strain GIM5, active compounds read low 0.995 | S. cerevisiae deletion strains, locus YMR219W, strain ESC1, active compounds read low 1.01 | S. cerevisiae deletion strains, locus YMR263W, strain SAP30, active compounds read low 1 | S. cerevisiae deletion strains, locus YMR307W, strain GAS1, active compounds read low 0.981 | S. cerevisiae deletion strains, locus YNL128W, strain TEP1, active compounds read low 1.01 | S. cerevisiae deletion strains, locus YNL153C, strain GIM3, active compounds read low 0.997 | S. cerevisiae deletion strains, locus YNL298W, strain CLA4 (second series), active compounds read low 0.995 | S. cerevisiae deletion strains, locus YNL322C, strain KRE1, active compounds read low 1.02 | S. cerevisiae deletion strains, locus YNR030W, strain Alg12, active compounds read low 1.01 | S. cerevisiae deletion strains, locus YPL055C, strain LGE1, active compounds read low 0.997 | S. cerevisiae deletion strains, locus YPL241C, strain CIN2, active compounds read low 1.01 | S. cerevisiae deletion strains, locus YPR135W, strain CTF4, active compounds read low 1.11 | S. cerevisiae strains, strain wild type, active compounds read low 1.01

N#CC(C#N)=C/C=C(/Sc1ccc(F)c(Cl)c1)c1ccc(Cl)cc1
active: [2] 0.741 | S. cerevisiae deletion strains, locus YLR113W, strain HOG1, active compounds read low 0.632
inactive: S. cerevisiae deletion strains, locus YAR019C, strain CDC15, active compounds read low 0.937 | S. cerevisiae deletion strains, locus YBL105C, strain PKC1, active compounds read low 0.948 | S. cerevisiae deletion strains, locus YBR135W, strain CKS1, active compounds read low 0.943 | S. cerevisiae deletion strains, locus YBR136W, strain MEC1, active compounds read low 0.949 | S. cerevisiae deletion strains, locus YBR160W, strain CDC28, active compounds read low 0.958 | S. cerevisiae deletion strains, locus YDL017W, strain CDC7, active compounds read low 0.961 | S. cerevisiae deletion strains, locus YDL028C, strain MPS1, active compounds read low 0.949 | [1] 0.961 | S. cerevisiae deletion strains, locus YDL108W, strain KIN28, active compounds read low 0.947 | S. cerevisiae deletion strains, locus YDL132W, strain cdc53, active compounds read low 0.942 | S. cerevisiae deletion strains, locus YDL214C, strain PRR2, active compounds read low 0.891 | S. cerevisiae deletion strains, locus YDR052C, strain DBF4, active compounds read low 0.956 | S. cerevisiae deletion strains, locus YDR054C, strain cdc34, active compounds read low 0.943 | S. cerevisiae deletion strains, locus YDR226W, strain ADK1, active compounds read low 0.964 | S. cerevisiae deletion strains, locus YDR477W, strain SNF1, active compounds read low 0.839 | S. cerevisiae deletion strains, locus YER123W, strain YCK3, active compounds read low 0.822 | S. cerevisiae deletion strains, locus YER133W, strain GLC7, active compounds read low 0.872 | S. cerevisiae deletion strains, locus YFL009W, strain cdc4, active compounds read low 0.943 | S. cerevisiae deletion strains, locus YFL029C, strain CAK1, active compounds read low 0.951 | S. cerevisiae deletion strains, locus YFR003C, strain YPI1, active compounds read low 0.951 | S. cerevisiae deletion strains, locus YFR019W, strain FAB1, active compounds read low 0.95 | S. cerevisiae deletion strains, locus YFR028C, strain CDC14, active compounds read low 0.949 | S. cerevisiae deletion strains, locus YGR040W, strain KSS1, active compounds read low 0.823 | S. cerevisiae deletion strains, locus YGR052W, strain FMP48, active compounds read low 0.81 | S. cerevisiae deletion strains, locus YGR092W, strain DBF2, active compounds read low 0.759 | S. cerevisiae deletion strains, locus YHR079C, strain IRE1, active compounds read low 0.806 | S. cerevisiae deletion strains, locus YHR082C, strain KSP1, active compounds read low 0.839 | S. cerevisiae deletion strains, locus YHR205W, strain SCH9, active compounds read low 0.608 | S. cerevisiae deletion strains, locus YIL147C, strain SLN1, active compounds read low 0.951 | S. cerevisiae deletion strains, locus YJL095W, strain BCK1, active compounds read low 0.69 | S. cerevisiae deletion strains, locus YJL128C, strain PBS2, active compounds read low 0.896 | S. cerevisiae deletion strains, locus YJL157C, strain FAR1, active compounds read low 0.892 | S. cerevisiae deletion strains, locus YJR016C, strain ILV3, active compounds read low 0.937 | S. cerevisiae deletion strains, locus YJR066W, strain TOR1 (second series), active compounds read low 0.748 | S. cerevisiae deletion strains, locus YJR066W, strain TOR1, active compounds read low 0.781 | S. cerevisiae deletion strains, locus YKL048C, strain ELM1, active compounds read low 0.932 | S. cerevisiae deletion strains, locus YKL067W, strain YNK1, active compounds read low 0.888 | S. cerevisiae deletion strains, locus YKL101W, strain HSL1, active compounds read low 0.834 | S. cerevisiae deletion strains, locus YKL193C, strain SDS22, active compounds read low 0.947 | S. cerevisiae deletion strains, locus YKL203C, strain TOR2, active compounds read low 0.87 | S. cerevisiae deletion strains, locus YLR133W, strain CKI1, active compounds read low 0.906 | S. cerevisiae deletion strains, locus YLR403W, strain SFP1, active compounds read low 0.753 | S. cerevisiae deletion strains, locus YML070W, strain DAK1, active compounds read low 0.855 | S. cerevisiae deletion strains, locus YMR001C, strain CDC5, active compounds read low 0.944 | S. cerevisiae deletion strains, locus YMR205C, strain PFK2 (second series), active compounds read low 0.89 | S. cerevisiae deletion strains, locus YMR277W, strain FCP1, active compounds read low 0.941 | S. cerevisiae deletion strains, locus YNL006W, strain LST8, active compounds read low 0.976 | S. cerevisiae deletion strains, locus YNL020C, strain ARK1, active compounds read low 0.884 | S. cerevisiae deletion strains, locus YNL161W, strain CBK1, active compounds read low 0.96 | S. cerevisiae deletion strains, locus YNL183C, strain NPR1, active compounds read low 0.749 | S. cerevisiae deletion strains, locus YNL207W, strain RIO2, active compounds read low 0.938 | S. cerevisiae deletion strains, locus YNL222W, strain SSU72, active compounds read low 0.955 | S. cerevisiae deletion strains, locus YNL307C, strain MCK1 (second series), active compounds read low 0.711 | S. cerevisiae deletion strains, locus YOL078W, strain AVO1, active compounds read low 0.94 | S. cerevisiae deletion strains, locus YOL136C, strain PFK27, active compounds read low 0.879 | S. cerevisiae deletion strains, locus YOR061W, strain CKA2, active compounds read low 0.827 | S. cerevisiae deletion strains, locus YOR119C, strain RIO1, active compounds read low 0.876 | S. cerevisiae deletion strains, locus YOR231W, strain MKK1, active compounds read low 0.781 | S. cerevisiae deletion strains, locus YOR329C, strain SCD5, active compounds read low 0.956 | S. cerevisiae deletion strains, locus YPL031C, strain PHO85, active compounds read low 0.758 | S. cerevisiae deletion strains, locus YPL153C, strain RAD53, active compounds read low 0.856 | S. cerevisiae deletion strains, locus YPL204W, strain HRR25, active compounds read low 0.856 | S. cerevisiae deletion strains, locus YPL209C, strain IPL1, active compounds read low 0.954 | S. cerevisiae deletion strains, locus YPL256C, strain CLN2, active compounds read low 0.877 | S. cerevisiae deletion strains, locus YPR025C, strain CCL1, active compounds read low 0.956 | S. cerevisiae deletion strains, locus YPR106W, strain ISR1, active compounds read low 0.957 | S. cerevisiae deletion strains, locus YPR111W, strain DBF20, active compounds read low 0.944 | S. cerevisiae deletion strains, strain NNK1, active compounds read low 0.946 | S. cerevisiae deletion strains, strain TSCII, active compounds read low 0.945
